Reference: PubChem BioAssay (NCI)
Compounds without any hit were thinned out: in the full panel of roughly 79,000, 15% have a hit. A number with no mark means an inactive call. No stated cut-off is given here; in the data, active means growth inhibition above about 70%; inactive means the rest.

Experiment: NCI Yeast Anticancer Drug Screen. Data for the cln2 rad14 strain (AID 165);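 further: 0% = growth equal to vehicle treated cultures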
Details: S. cerevisiae cln2 rad14 strain, at 50.0 µM, stronger effect = higher value
In short: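 Yeast carrying cln2 and rad14 alterations (cell cycle control and DNA damage repair) were exposed to compounds. Growth inhibition was measured against vehicle-treated controls.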

First: CCOC(=O)c1ccc(NC(=O)/C=C/C(=O)O)cc1
Second: CCOCCOC(=O)c1ccc(C(C)C)cc1
The growth inhibition of the first is higher: -3.3% for the first, -12.8% for the second.

Compared with Cc1ccc(-n2cnc3c(Cl)ncnc32)cc1, CCOc1ncc(C(O)c2ccc(F)cc2)c(OCC)n1 (stereo not given) is lower in growth inhibition: -15.2% for the first, -52.4% for the second.

Compared with CCOC(=O)N[C@@H]1C(CC(=O)OC)O[C@H]2OC(C)(C)O[C@H]21 (stereo not given in full), CC1(C)OC2C(COCc3ccccc3)=CC(n3ccc(=O)[nH]c3=O)C2O1 (stereo not given) is lower in growth inhibition: 7.4% for the first, -0.7% for the second.

First: COc1ccc(N=Cc2cc(Cl)cc(Cl)c2OC(=O)c2ccccc2)cc1
Second: O=C(Oc1ccc(OC(=O)c2ccccc2)c(C2CCCCCC2)c1)c1ccccc1
The growth inhibition of the first is lower: 0.65% for the first, 14.3% for the second.

First: CSc1nc(N)c(NS(=O)(=O)c2ccc([N+](=O)[O-])cc2)c(=O)[nH]1
Second: CC1=C(C(=O)Nc2ccc([N+](=O)[O-])cc2)C(c2ccc3c(c2)OCO3)C(C(=O)Nc2ccc([N+](=O)[O-])cc2)=C(C)N1
The growth inhibition of the first is lower: -3.95% for the first, 24.4% for the second.

First: COc1cc(C(=O)N2C3C4CCC(C)(OC4(C)C)C32)cc(OC)c1OC (stereo not given)
Second: CC(=O)C1(C)CCC2C3CCC4=CC(=O)CCC4=C3CCC21C (stereo not given)
The growth inhibition of the first is higher: 10.2% for the first, 9.9% for the second.

Going from CCCCc1c[nH]n(C(N)=NCCSCc2nc[nH]c2C)c1=O to CCCCCCCCCCCCSc1nc2c([nH]1)c(=O)n(C)c(=S)n2C, the growth inhibition rises from -20.2% to 16.4%.

Compared with CCOC(=O)c1ccc(C(=O)OCC)n1-c1cc2cc(c1)CSCc1cc(cc(-n3c(C(=O)OCC)ccc3C(=O)OCC)c1)CSC2, COc1ccccc1C1C(C(=O)Nc2ccccc2)=C(C)NC(C)=C1C(=O)Nc1ccccc1 is lower in growth inhibition: 16.6% for the first, 15.1% for the second.

Going from NC1C=NNC1=O (stereo not given) to O=C1C=CC(=O)C1N=Nc1ccccc1, the growth inhibition rises from -13.2% to 18.3%.

Compared with O=C1CSC(=NCCN=C2NC(=O)CS2)N1, O=C(O)CCC1(c2ccccc2)NC(=O)NC1=O (stereo not given) is lower in growth inhibition: 1.6% for the first, -37% for the second.

Going from OCC1CC=CCC1 (stereo not given) to C[C@]12CC[C@@H]3c4ccc(OCCCO)c([N+](=O)[O-])c4CC[C@H]3[C@@H]1CCC2=O, the growth inhibition falls from 16% to 12.4%.

First: CC(C)=CCC/C(C)=C/CN
Second: C=CCOC(=O)CC(O)(CC(=O)OCC=C)C(=O)OCC=C
The growth inhibition of the first is higher: -17.6% for the first, -35.5% for the second.

Going from Cc1[nH]c(=O)nc(N/N=C/c2ccc(Cl)cc2)c1C(=O)Nc1ccc(Cl)cc1 to CCOC(=O)Nc1ccc(C2SCCN2C(=O)Nc2ccc(Cl)cc2)cc1 (stereo not given), the growth inhibition falls from 1.65% to -5.65%.

Going from CC(C)N1CN(C(C(=O)N[C@@H]2C(=O)N3C2SC(C)(C)C3C(=O)O)c2ccccc2)CSC1=S (stereo not given in full) to N#CC(C(=O)C(=O)Nc1cccc(Cl)c1)c1ccccc1 (stereo not given), the growth inhibition falls from -7.95% to -89.1%.

Going from CCC(C)(CCC(C)C)c1ccncc1 (stereo not given) to NCc1ccccc1F, the growth inhibition rises from -8.45% to 13.7%.

Compared with CCCCOC(OCCCC)C(OCCCC)OCCCC, CCCCC1=C(C)C/C(=N/Nc2ccc([N+](=O)[O-])cc2[N+](=O)[O-])C(C)C1CCCC (stereo not given) is higher in growth inhibition: -0.4% for the first, 8.15% for the second.

Compared with C[Si](C)(C)N1CCCC1, C[C@@]12CCC(=O)C=C1CC[C@H]1C2C(=O)C[C@]2(C)C1CC[C@@]2(O)C(=O)COC(=O)CCC(=O)O (stereo not given in full) is lower in growth inhibition: 12.4% for the first, 4.45% for the second.

Compared with NC(=O)c1ccccc1NC(=O)C(=O)C(C(=O)c1ccc2ccccc2c1)C1OC(=O)c2ccccc21 (stereo not given), CC(=O)Nc1ccc(S(=O)(=O)N=S(c2ccccc2)c2ccccc2)cc1 is higher in growth inhibition: -44.6% for the first, 10.8% for the second.

Going from N#CCCN(c1ccc(C=Nc2ccc(C(=O)O)cc2)cc1)S(=O)(=O)c1ccccc1 to O=S(=O)(c1ccc(O)c(Cl)c1)c1ccc(O)c(Cl)c1, the growth inhibition rises from 5.75% to 36.7%.

First: CC(C)N(C(=O)C12C3C4C5C3C1(C(=O)N(C(C)C)C(C)C)C5(C#N)C42)C(C)C (stereo not given)
Second: O=C1c2ccccc2C(=O)N1Cc1ccccc1-c1c2nc(c(-c3ccccc3CN3C(=O)c4ccccc4C3=O)c3ccc([nH]3)c(-c3ccccc3CN3C(=O)c4ccccc4C3=O)c3nc(c(-c4ccccc4CN4C(=O)c5ccccc5C4=O)c4ccc1[nH]4)C=C3)C=C2
The growth inhibition of the first is higher: 13.7% for the first, -3.4% for the second.
